Screening results from PubChem.
This is a sample that favours compounds with a hit; in the whole collection about 12% have one here.
HP1b binding inh: HTS for Inhibitors of HP1-beta Chromodomain Interactions with Methylated Histone Tails; Chromobox protein homolog 1 (Homo sapiens), P83916; AlphaScreen HP1-beta / biotin-H3K9me3 peptide binding; actives 0.56% (n = 390,000); Potency, µM (top dose mostly 114 µM), without a hit: top-dose activity change, negative = inhibition, hits mostly inhibitors; further: nearly all actives have a fitted effect of over 70% in size
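AlphaScreen: HP1-beta (50 nM) preformed 30 min with biotin-H3(1-18)K9me3 peptide (50 nM) in PBS pH 7.4, 0.01% Tween-20. Compound added for 30 min at RT, then streptavidin donor/nickel chelate acceptor beads (10 ug/mL) for 30 min.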
Sfp inh: qHTS Assay for Inhibitors of Bacillus subtilis Sfp phosphopantetheinyl transferase (PPTase). Biochemical Sfp PPTase activity, qHTS. 4'-phosphopantetheinyl transferase ffp (Bacillus subtilis), Q9F4F7. actives 3.5% (n = 310,000). AID 1490, 2009. Potency, µM, for inactives: largest response in the series, negative = inhibition, actives largely listed as inhibitors;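 further: the enzyme is Sfp with the accession as filed and its product quenches rhodamine fluorescence; 0% = enzyme reaction without inhibitor and -100% = no enzyme wells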
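Compounds were incubated with enzyme (final 15 nM) for 15 min at room temperature before substrate addition started the reaction. Fluorescence at 525 nm excitation, 598 nm emission was recorded immediately and after 30 minutes.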
G9a block: qHTS Assay for Inhibitors of Histone Lysine Methyltransferase G9a. Histone-lysine N-methyltransferase EHMT2 (Homo sapiens), Q96KQ7. G9a H3K9 monomethylation, AlphaScreen, 2 h. Potency, µM (highest dose often 102 µM), for inactives: at the highest dose activity, negative = inhibition, most hits filed as inhibitors. actives 8.8% (n = 350,000). AID 504332, 2011; further: on the % scale 0 is the no-effect control and ±100 the full control effect; nearly all actives have a fitted effect of over 75% in size
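Using a bead-based AlphaScreen, monomethylated H3K9 product from 2 h room-temperature reactions (G9a 20 nM, peptide 500 nM, SAM 20 uM) was detected with 0.5 ug/mL rabbit anti-H3K9me1 antibody.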
JMJD2A Tudor inh: qHTS Assay for Inhibitors of JMJD2A-Tudor Domain | Potency, µM (titrated, usually from 114 µM), for the others: at the highest dose activity change, negative = inhibition, usual class: inhibitors | AlphaScreen JMJD2A-Tudor / H3K4me3 peptide binding | actives 4.4% (n = 390,000) | Lysine-specific demethylase 4A (Homo sapiens), O75164; further: on the % scale 0 is the no-effect control and ±100 the full control effect; nearly all actives have a fitted effect of over 50% in size
Target sequence (O75164 whole entry, looked up, the tested form may be a part): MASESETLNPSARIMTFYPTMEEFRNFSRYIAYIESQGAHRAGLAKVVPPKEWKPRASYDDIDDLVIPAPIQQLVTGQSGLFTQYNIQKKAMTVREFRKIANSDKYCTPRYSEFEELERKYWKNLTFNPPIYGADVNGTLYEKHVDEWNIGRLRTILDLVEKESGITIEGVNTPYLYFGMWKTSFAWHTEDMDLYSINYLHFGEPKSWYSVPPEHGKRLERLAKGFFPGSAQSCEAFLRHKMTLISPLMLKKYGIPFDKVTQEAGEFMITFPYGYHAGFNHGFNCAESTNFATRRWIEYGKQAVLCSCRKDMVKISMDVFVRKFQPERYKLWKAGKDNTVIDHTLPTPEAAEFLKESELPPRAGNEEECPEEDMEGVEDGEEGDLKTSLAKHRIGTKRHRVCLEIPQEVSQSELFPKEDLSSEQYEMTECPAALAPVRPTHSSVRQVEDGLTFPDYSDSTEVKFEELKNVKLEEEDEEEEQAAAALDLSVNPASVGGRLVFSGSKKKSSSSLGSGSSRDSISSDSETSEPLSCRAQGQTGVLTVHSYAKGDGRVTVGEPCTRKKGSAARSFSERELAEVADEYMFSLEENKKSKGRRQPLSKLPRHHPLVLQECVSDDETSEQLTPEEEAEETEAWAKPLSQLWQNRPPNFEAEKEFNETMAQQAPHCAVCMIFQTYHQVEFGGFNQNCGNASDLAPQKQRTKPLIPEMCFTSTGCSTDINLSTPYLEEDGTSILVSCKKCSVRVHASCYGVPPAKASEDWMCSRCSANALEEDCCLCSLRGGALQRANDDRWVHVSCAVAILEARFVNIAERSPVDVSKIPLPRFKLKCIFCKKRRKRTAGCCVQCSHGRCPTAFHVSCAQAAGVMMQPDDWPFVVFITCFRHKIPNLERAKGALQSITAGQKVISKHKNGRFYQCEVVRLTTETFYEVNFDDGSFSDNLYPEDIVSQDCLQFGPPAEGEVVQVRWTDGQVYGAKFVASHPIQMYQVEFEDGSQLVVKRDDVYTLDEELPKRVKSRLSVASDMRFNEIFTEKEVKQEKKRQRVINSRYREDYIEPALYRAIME
BAZ2B inh: qHTS Assay for Inhibitors of BAZ2B; actives 4.4% (n = 360,000); Bromodomain adjacent to zinc finger domain protein 2B (Homo sapiens), Q9UIF8; Potency, µM (series often up to 114 µM), without a hit: at the highest dose activity change, negative = inhibition, most hits filed as inhibitors; AlphaScreen BAZ2B-H3K14Ac peptide displacement; further: on the % scale 0 is the no-effect control and ±100 the full control effect; nearly all actives have a fitted effect of over 60% in size
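In this displacement format the biotinylated H3(5-23) peptide acetylated at Lys14 serves as ligand at 50 nM, with BAZ2B at 50 nM in PBS pH 7.4 containing 0.01% Tween-20. Donor and acceptor beads are 10 ug/mL final.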
* = called active by the depositor; u = inconclusive; x = not tested or not shown; ! = not active in a repeat; [ ] = dose if it differs, or a comment. The call rests on the fitted dose curve; in most records, active means well fitted curve in the direction sought with a large enough effect; inconclusive means small, poorly fitted or top-dose-only effect, or another doubt; inactive means no such curve, though single readings can be large; an effect the other way counts as inactive or inconclusive. Potency means the concentration at half of the fitted maximal effect.

SMILES	HP1b binding inh	Sfp inh	G9a block	JMJD2A Tudor inh	BAZ2B inh
CCN(C(=O)c1cccc(S(=O)(=O)N(C)C)c1)C12CC3CC(CC(C3)C1)C2	44%	2%	-1%	-7%	-2%
COc1ccccc1NC(=O)Cn1c(=O)n(Cc2nc(-c3ccccc3)no2)c(=O)c2ccccc21	29%	x	-16%[59 µM]	12%	-11%
O=C(c1csnn1)N1CCC2(CC1)CCN(c1cccc(-c3ccccc3)c1)CC2	x	-2%	-3%[12.7 µM]	x	x
COc1ccc2c(c1)c1nc3ccccc3nc1n2CCn1c(=O)oc2ccccc21	55%	8%	-10%[59 µM]	-5%	-4%
Cc1cccc(-c2nc3scc(CCNS(=O)(=O)c4ccc(F)cc4C)n3n2)c1	33%	x	-21%[59 µM]	-16%	1%
O=C1SC(c2ccccc2)=N/C1=C/c1ccco1	-13%	-4%	50µM*	u	-30%
C=C(C)CNC(=S)Nc1cccc(N)n1	9%	-4%	1.3µM*	-21%	u
CCOc1ccc(-n2c(=S)sc3c(=O)n(-c4ccccc4)c(SC)nc32)cc1	-7%	-3%	19%	-27%	-12%
CCCC(=O)Nc1ccccc1NC(=O)c1cc(OC)c(OC)c(OC)c1	37%	3%	89µM*	-6%	4%
Cc1ccc(C(=O)/C=C\C(=O)c2ccc(C)cc2)cc1	-5%	1.8µM*	1.6µM*	-19%	-10%
Cc1cccc(OCCOCCN2CCOCC2)c1C	8%	15%	7%[12.7 µM]	-6%	-2%
COc1ccc(-c2cn3c(C)c(C(=O)N4CCN(c5ccc(F)cc5)CC4)sc3n2)cc1	27%	5%	-5%	-16%	1%
COc1cc(CN2CCN(S(=O)(=O)c3ccc(F)cc3)CC2)cc(OC)c1OC	u	u	7.9µM*!	7.9µM*	5%
Cc1cccc[n+]1C1C(c2ccccc2)C(C#N)=C(C(=C=[N-])C#N)NC1(O)C1CC1 (configuration not stated)	-19%	2%	40µM*	u	-35%
COc1ccc(C(=O)Nc2ccc(C(=O)Nc3cccnc3)cc2)cc1	u	6%	50µM*	-34%	-26%
COc1ccc(CNC(=O)c2ccc3c(c2)N(C)C(=O)CS3=O)cc1 (configuration not stated)	58%	45µM*	-6%	-4%	-1%
Cc1[nH]c2c(C)cccc2c1CCNC(=O)C1CCCCC1C(=O)OCC(F)(F)F (configuration not stated)	-12%	22%	-21%[59 µM]	-35%	u
O=S(=O)(c1cccc2cnccc12)N1CCCNCC1	5%	-6%	u	89µM*	4%
COC(=O)CCN1CCN(S(=O)(=O)c2ccccc2Br)CC1	u	u	3.5µM*	0.79µM*	20µM*
O=C(COc1ccc(Cl)cc1)NNC(=S)NCc1ccccc1	16%	19%	32µM*	-16%	25%
COc1cc(CN2CCN(c3cccc(Cl)c3)CC2)cc(OC)c1OC	u	-28%	13µM*	3.5µM*	50µM*
CC(C)(C)NC(=O)Cn1c(SCC(=O)NC2CC2)nc2ccccc21	12%	12%	8%[59 µM]	-1%	-3%
CCOC(=O)N1CCN(C(=O)c2cn(CC)c3ccc(S(=O)(=O)N(C)C4CCCCC4)cc3c2=O)CC1	3%[57 µM]	12%	44%	-5%	4%
COc1ccc(CC(=O)NNC(=O)c2ccc(NC(C)=O)cc2)cc1	-17%	14%	45µM*	-11%	-15%
COc1cc([C@@H]2Nc3c(F)cccc3[C@@H]3C=CC[C@@H]32)cc(Br)c1OC	29%	x	-1%[59 µM]	2%	4%
SMILES	HP1b binding inh	Sfp inh	G9a block	JMJD2A Tudor inh	BAZ2B inh
CCCn1nnnc1NCc1cc(Br)ccc1OC	35%	8%	1%	0%	-37%
Cc1ccc(-c2cc(C(=O)N(C)CC(=O)Nc3ccccc3Br)c3ccccc3n2)o1	0%	x	8.9µM*	u	-1%
C#CCOCCOCCOCCNc1nc(N2CCN(C(=O)CCCCCCCCCCNC(=O)[C@@H](CCC(=O)O)n3cc(CCCCCN)nn3)CC2)nc(N2CCN(C(=O)CCCCCCCCCCNC(=O)[C@H](CCCCN)n3cc(C[C@@H](C)CC)nn3)CC2)n1	-3%	x	-16%[2.33 µM]	56µM*	u
NC(=O)n1c(O)c(C(=O)c2cccs2)c2cc(Cl)ccc21	x	-25%	u	x	x
COc1ccc(-c2oc3ncn4nc(COc5ccc(C)cc5)nc4c3c2-c2ccc(OC)cc2)cc1	34%	x	1%[59 µM]	0%	-19%
NS(=O)(=O)c1cccc(NC(=O)CCSc2ccc(Cl)cc2)c1	44%	6%	1.4µM*	9%	-6%
NCCc1nc(-c2ccccc2)cs1	29%	11%	-7%	-14%	-15%
CC(=O)/C(N=Nc1cccc(C(F)(F)F)c1)=C(\C)O	25%	-30%	2%	-18%	-17%
O=S(=O)(Nc1ccc(O)c2ccccc12)c1ccc(Br)cc1	x	-18%	40µM*	x	45µM*
Cc1ccc(-c2nc(Cn3c(SCc4ccc(F)cc4)nc4cccnc43)c(C)o2)cc1	14%	x	u	-32%	-14%
O=c1[nH]c(Cc2cccc(C(F)(F)F)c2)nc2ccccc12	31%	1%	17%	2%	-7%
C#CCOCCOCCOCCNc1nc(N2CCN(C(=O)CCCCCCCCCCNC(=O)[C@@H](CCSC)n3cc(CCO)nn3)CC2)nc(N2CCN(C(=O)CCCCCCCCCCNC(=O)[C@H](CO)n3cc(CCCCCN)nn3)CC2)n1	u	x	-11%[2.33 µM]	79µM*	u
